This is an account of results in PubChem BioAssay (NCI).

The structures appear in SMILES notation. The panel holds about 79,000 compounds, 15% with a hit somewhere; the sample as a whole holds those more often. A number with no mark means an inactive call. Calls of active or inactive are those of the source. Cut-off read from the data, not from the text of the source: active = growth inhibition above about 70%; inactive = the rest.

Test [1] is described as follows: NCI Yeast Anticancer Drug Screen. Data for the rad50 strain (AID 155).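 Note: 0% = growth of vehicle-only cultures of the same strain.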 The settings on record: S. cerevisiae rad50 strain growth inhibition; at 50.0 µM; active compounds read high. The procedure, abridged: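 Genetically altered yeast (DNA repair pathway); compound treatment; growth inhibition vs vehicle ctrl.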
Test [2] in a line: NCI Yeast Anticancer Drug Screen. Data for the mec2-1 strain (AID 157). The settings on record: S. cerevisiae mec2-1 strain, at 50.0 µM, active compounds read high. Summed up: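 Compounds were applied to mec2-1 yeast cells. Their growth was then compared with that of vehicle-treated cultures to give growth inhibition.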
Test [3] in a line: NCI Yeast Anticancer Drug Screen. Data for the sgs1 mgt1 strain (AID 161).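 Note: 0% = growth of cultures given vehicle only.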 The settings on record: S. cerevisiae sgs1 mgt1 strain, at 50.0 µM, active compounds read high. Summed up: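 Yeast cells carrying a defined DNA-repair defect were exposed to test compounds. Growth inhibition was measured relative to vehicle-treated controls.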
The nature of test [4]: NCI Yeast Anticancer Drug Screen. Data for the cln2 rad14 strain (AID 165).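 Note: 0% = growth equal to vehicle treated cultures.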 The settings on record: S. cerevisiae cln2 rad14 strain, at 50.0 µM, active compounds read high. Summed up:
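Strain: cln2 rad14 yeast, altered in cell cycle control and DNA damage repair. Read-out: growth inhibition vs vehicle.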

Test [5] in a line: NCI Yeast Anticancer Drug Screen. Data for the bub3 strain (AID 167). The settings on record: S. cerevisiae bub3 mutant strain, at 50.0 µM, active compounds read high. Summed up: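 Yeast carrying a defined mutation is treated with each compound, and growth is compared with that of vehicle-exposed cells to give inhibition.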
Test [6] in a line: NCI Yeast Anticancer Drug Screen. Data for the mlh1 rad18 strain (AID 175). The settings on record: S. cerevisiae mlh1 rad18 strain growth inhibition; at 50.0 µM; active compounds read high. Summed up:
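A repair-deficient yeast strain is exposed to test compound, and growth is scored relative to vehicle-treated controls.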

On to `CCOC(=O)/C(C=Nc1c(C)n(C)n(-c2ccccc2)c1=O)=C(/C)O`, for which the growth inhibition is 19.7% in test [1]; 10.7% in test [2]; 11.7% in test [3]; 27.5% in test [4]; 10.8% in test [5]; 23.6% in test [6].

Take `CCOc1ccccc1N=Nc1c(C)nn(C(=S)SC)c1OCC`: the growth inhibition in test [1] is 22.5%; in test [2], 18.4%; in test [3] it was 26.4%; in test [4] it was 30.2%; in test [5], 14%; in test [6], 39.2%.

For `Cc1cccc(N(CCOS(C)(=O)=O)CCOS(C)(=O)=O)c1`, the growth inhibition in test [1] was -8.6%; in test [2], -2.2%; in test [3], 14%; in test [4] it was -47.4%; in test [5], -5.2%; in test [6], -10.9%.

For the compound `C(=Nc1ccc(N2CCOCC2)cc1)c1ccc2c(c1)OCO2`, the growth inhibition was -15.4% in test [1]; -7% in test [2]; -15.2% in test [3]; -49.5% in test [4]; -21.7% in test [5]; -22% in test [6].

Consider `Nc1ccc(CCc2ccc3ccccc3n2)cc1`, for which the growth inhibition in test [1] was 33.2%; in test [2] it was -9.25%; in test [3], 15.9%; in test [4], 7.9%; in test [5] it was -16.2%; in test [6] it was 33.5%.

As for `c1ccc(N2CCN(CCCN3CCc4c([nH]c5ccccc45)C3c3cccnc3)CC2)cc1` (stereo unspecified), the growth inhibition in test [1] is -5.55%; in test [2], -18.1%; in test [3], -18.8%; in test [4] it was 14.1%; in test [5], -7.9%; in test [6] it was -1.8%.

As for `COC1CC(C)(NC(=O)C(F)(F)F)C2OC(c3ccccc3)OCC2O1` (stereo unspecified), the growth inhibition in test [1] is -25%; in test [2] it was -17.7%; in test [3] it was -41.4%; in test [4] it was -35%; in test [5] it was -3.85%; in test [6], -9.65%.

Consider `OC(C/C(=N\Nc1ccccc1)c1ccc(F)cc1)(C(F)(F)F)C(F)(F)F`, for which the growth inhibition was 98.3% (active) in test [1]; 98.8% (active) in test [2]; 98.5% (active) in test [3]; 97.8% (active) in test [4]; 98.3% (active) in test [5]; 98.6% (active) in test [6].

For `S=C(S)OC1CCCCC1.[Zn+2]`, the growth inhibition is -14.9% in test [1]; -15.8% in test [2]; -22.2% in test [3]; -50.9% in test [4]; -24.8% in test [5]; -12.2% in test [6].

For `NS(=O)(=O)c1ccc(N=C2C=CC(=O)C=C2)cc1`, the growth inhibition was 13.6% in test [1]; 4.5% in test [2]; -0.2% in test [3]; -36.4% in test [4]; -4.05% in test [5]; -3.95% in test [6].

For `CCCCCCCCCCCCCCC/C=C\C(=O)O`, the growth inhibition in test [1] was 15.2%; in test [2], -5.8%; in test [3], -3.4%; in test [4], 10.3%; in test [5], 9.45%; in test [6] it was 1.4%.

Regarding `COc1ccc2nc3ccccc3c(NCCCN(C)C)c2c1`, the growth inhibition is 33.7% in test [1]; 41.1% in test [2]; 36.5% in test [3]; 60.1% in test [4]; 6.65% in test [5]; 12.3% in test [6].

With `Cc1cccc(Nc2nnc(Nc3cccc(C)n3)c3ccccc23)n1`, the growth inhibition in test [1] is -2.15%; in test [2], -4.5%; in test [3], -2.75%; in test [4] it was -4.25%; in test [5], -3.8%; in test [6], 4%.

For the compound `COc1ccc(C2=NC(=O)OC2(C)C)cc1`, the growth inhibition was -6.95% in test [1]; -20.2% in test [2]; -5.7% in test [3]; -11% in test [4]; -8.6% in test [5]; -10.2% in test [6].

Turning to `CCOC(=O)C(c1ccccc1)c1ccccc1`, the growth inhibition was -11.4% in test [1]; -26.7% in test [2]; -17.6% in test [3]; -43.2% in test [4]; -12.8% in test [5]; -12.2% in test [6].

Consider `Cc1ccc(S(=O)(=O)n2nc(C3OC(CO)C(O)C3O)c(O)c2C(N)=O)cc1` (stereo unspecified), for which the growth inhibition was -36.5% in test [1]; 16.6% in test [2]; -14.8% in test [3]; 38.1% in test [4]; -3% in test [5]; 22.8% in test [6].

Regarding `CSc1nc(C)c(Br)c(=O)n1C1OC(COC(C)=O)C(OC(C)=O)C(OC(C)=O)C1OC(C)=O` (stereo unspecified), the growth inhibition in test [1] was -1.2%; in test [2], -7.5%; in test [3], -13.1%; in test [4], 22.2%; in test [5] it was -19.9%; in test [6] it was 1.35%.

Consider `CCC(C)(CC(=O)O)CC(=O)O`, for which the growth inhibition in test [1] is -13.9%; in test [2] it was 7.45%; in test [3], -15.7%; in test [4], 0.85%; in test [5], 2.7%; in test [6] it was 5.3%.

As to `COc1ccc(N=Nc2c(C)c(C#N)c(=S)n(C3OC(CO)C(O)C(O)C3O)c2-c2ccccc2)cc1` (stereo unspecified), the growth inhibition in test [1] was 0.55%; in test [2], 2.85%; in test [3] it was 20.1%; in test [4], 10.7%; in test [5], 11.8%; in test [6], 23.9%.

Consider `C=C1C(O)CC2C(O)C3(C)CCC(C)(C)C3C12O` (stereo unspecified), for which the growth inhibition in test [1] was 3.55%; in test [2] it was 1.2%; in test [3] it was 12.2%; in test [4] it was 15.3%; in test [5], -0.25%; in test [6], 11.7%.

`COc1cc2c(c(OC)c1OC)-c1ccc(SC)c(=O)cc1[C@@H](NC1OCC(O)C(O)C1O)CC2` (stereo partly specified): the growth inhibition was 20.4% in test [1]; 35.1% in test [2]; 24.1% in test [3]; 8.65% in test [4]; 21.1% in test [5]; 16.8% in test [6].
